# Most compounds without a hit are left out; they make up all but 2.6% or so of the library.
# APOBEC3G inh = blocks human APOBEC3G single-stranded DNA deamination | recombinant A3G, ssDNA deamination FAM/TAMRA fluorescence | 330,000 tested, 0.28% active | Q9HC16 | inhibition, % at 20 µM;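 active = inhibition of at least 40% at 20 µM, with no more than 30% in the related APOBEC3A deaminase screen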;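 also: plate controls were DMSO wells with A3G for no effect and wells lacking A3G enzyme for full effect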
# PABP1 MLLE inh = blocks PAM2 peptide binding to the PABP1 MLLE domain; 360,000 tested, 0.36% active; AID 588489; GST-MLLE / FITC-PAM2 fluorescence polarization; inhibition, % at 20 µM; P11940; in the data active = inhibition above about 35%, passing the limit was not always enough;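 also: plate controls were DMSO wells with GST-MLLE for no effect and wells lacking GST-MLLE protein for full effect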
# A3A deaminase = blocks human APOBEC3A ssDNA deamination | P31941 | recombinant A3A, FAM/TAMRA ssDNA deamination fluorescence | inhibition, % at 20 µM | 330,000 tested, 0.41% active | AID 493011;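 active = at least 40% inhibition at 20 µM here, with at most 30% in a related deaminase screen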;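 also: plate controls were A3A with DMSO for no effect and wells lacking A3A enzyme for full effect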
# PHOSPHO1 inh = PHOSPHO1 (human) inhibition | recombinant PHOSPHO1, absorbance phosphatase assay | AID 1565 | Q8TCT1 | inhibition, % at 13.3 µM | 290,000 tested, 1.1% active; in the data active = inhibition above about 60%
# Target sequence (Q8TCT1 whole entry, looked up): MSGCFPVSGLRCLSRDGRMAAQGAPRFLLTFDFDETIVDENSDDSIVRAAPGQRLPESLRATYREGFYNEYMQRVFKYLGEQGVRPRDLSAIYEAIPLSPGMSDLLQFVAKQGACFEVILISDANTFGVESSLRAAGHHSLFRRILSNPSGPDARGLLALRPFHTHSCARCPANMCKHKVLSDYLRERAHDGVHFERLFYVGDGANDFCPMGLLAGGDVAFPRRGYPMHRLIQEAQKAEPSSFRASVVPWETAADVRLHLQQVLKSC
# PABP polyA inh = PABP-poly(A) binding inhibition. P11940. AID 2014. PABP-poly(A) RNA binding, fluorescence polarization. 290,000 tested, 1% active. calls only at 35 µM;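 also: calls also rest on retests at 20 µM and on dose response follow-up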
# eIF4H inh = inhibitors of RNA binding by human eIF4H; AID 2012; inhibition, % at 35 µM; eIF4H fluorescence polarization binding assay; Q15056; 290,000 tested, 0.94% active;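 also: calls also rest on retests at 20 µM and on dose response follow-up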
# Active calls of the source: *; i = inactive; ? = inconclusive; · = no result shown; + = active, no number. Unless noted, no rule for the calls is given here.
SMILES,APOBEC3G inh,PABP1 MLLE inh,A3A deaminase,PHOSPHO1 inh,PABP polyA inh,eIF4H inh
CCc1cc(C(=O)NNC(=S)NC2CCCCC2)cs1,-9,-11,-5,-102,i,11
CC1(C(=O)NCc2cccc(Cl)c2)Cc2c(-c3cccc(C(N)=O)c3)ccnc2O1 (stereo unspecified),·,1,·,·,·,·
Cc1csc(=O)n1CC(=O)OCC(=O)Nc1ccc(F)c(F)c1F,·,13,·,·,·,·
CC(=O)Nc1cccc(OCC(=O)Nc2ccccc2)c1,-2,12,-4,9,i,+
CCOC(=O)C(C)Sc1ccc2nnc(CCNS(=O)(=O)c3ccccc3)n2n1 (stereo unspecified),-6,-1,0,-19,i,3
CCCCC1OC23CCCCC2C(C#N)(C(=N)O3)C1(C#N)C#N (stereo unspecified),-2,48*,-3,1,?,?
CCOC(=O)CSc1nnc(N)s1,-7,7,4,90*,i,-7
CCCCCC(=O)Nc1cccc(C2=NOC3(C2)C[C@H](C(N)=O)N(C(=O)c2ccccc2)C3)c1 (stereo partly specified),-5,-6,-2,31,i,-10
CC(C)NC(=O)C1(C)CCN1C(=O)c1ccccc1 (stereo unspecified),·,7,·,·,·,·
S=c1[nH]nc(-c2ccccn2)n1/N=C/c1cccs1,-12,-34,-2,0,i,8
COc1ccccc1/C=C/C=N/n1c(-c2ccc(C)cc2)n[nH]c1=S,-1,-43,-1,86*,i,2
CCC(=O)n1nc(-c2ccco2)nc1N,-1,-16,3,67*,i,0
COc1cc(OC)cc(C(=O)NCc2ccc3[nH]c(C)cc3c2)c1,-12,7,-3,32,i,2
Oc1c(C(c2cccs2)N2CCN(c3ccccc3)CC2)ccc2cccnc12 (stereo unspecified),25,·,9,69*,i,4
Cc1ccc(NC(=O)Cn2c(=O)oc3cc(S(=O)(=O)N4CCC(C)CC4)ccc32)cc1C,-6,-9,-3,-11,i,2
Oc1c(C(c2ccccc2Cl)N2CCCC2)ccc2cccnc12 (stereo unspecified),-4,18,5,1,i,15
Cc1cccc(Nc2ccncc2S(N)(=O)=O)c1,-9,0,-4,·,·,·
C=CCN1C(=O)[C@@H]2Cc3c([nH]c4ccccc34)C(c3cc(OC)c(OC)c(OC)c3)N2C1=S (stereo partly specified),-15,-26,-6,42,i,?
Cc1ccc(-c2nn3c(C)nnc3s2)cc1NC(=O)c1ccc(-c2cccc(Cl)c2)o1,9,-18,4,13,i,14
CCCC(C)C(=O)Nc1nc(C)c(-c2csc(Nc3ccccc3OC)n2)s1 (stereo unspecified),11,5,0,74*,i,-6
COCCCNC(=S)NCCc1ccc(F)cc1,-7,-19,-4,-16,i,1
COc1ccc(C(C)=O)c2c(O)cccc12,1,11,1,-2,i,18
O=[N+]([O-])c1cccc(C(=S)N2CCN(c3ccccc3)CC2)c1,19,63*,-5,79*,i,9
CCOC(=O)c1c(NC(=O)c2ccccc2N(C)S(=O)(=O)c2ccccc2)sc2c1CCCC2,2,-102,1,-11,i,0
Cc1ccsc1C(=O)OCC(=O)N1CCN(C(=O)c2ccco2)CC1,-3,3,-3,63*,i,0
SMILES,APOBEC3G inh,PABP1 MLLE inh,A3A deaminase,PHOSPHO1 inh,PABP polyA inh,eIF4H inh
Cc1ccc(C(=O)NC(=S)Nc2ccc3[nH]c(=O)[nH]c3c2)c(C)c1,-9,38*,-2,45,i,-3
CC1CCCCN1c1nnc(NC(=O)c2cc(-c3ccc(Br)cc3)on2)s1 (stereo unspecified),10,-7,0,34,+,87*
CCN(CC)S(=O)(=O)c1ccc(C)c(NC(=O)CSc2nnnn2C)c1,-3,7,2,·,·,·
Cc1cc(C)c(C)c(C(=O)CSc2nnc(C)c(=O)[nH]2)c1C,·,·,·,89*,i,1
O=C(CSc1nc2cc3ccccc3cc2[nH]1)Nc1ccc(F)cc1,-2,-36,-2,-37,i,-2
O=C(COc1ncnc2sccc12)N1CCN(C(=O)c2ccco2)CC1,6,3,28,58,+,66
COc1ccc(CN2CCC(n3nccc3NC(=O)C3CCCC3)CC2)cc1,-3,17,-1,61*,i,-8
CCc1noc(C)c1C(=O)Nc1ccc(C#N)cc1,-6,-5,-3,·,·,·
COCCn1c(=S)[nH]c2ccc(N(C)C)cc2c1=O,-5,26,-5,98*,i,11
O=C(O)c1ccccc1CSc1nc2ccccc2o1,-1,-26,0,75*,i,4
COc1ccccc1/C=C1\NC(=S)N(CC2CCCO2)C1=O (stereo unspecified),-3,-103,-1,97*,i,3
COc1ccccc1NC(=O)C1=C(C)NC(=O)NC1c1ccccc1F (stereo unspecified),0,-11,1,-2,i,-2
COc1cccc(CC2CC(=O)N(c3ccc4c(C)cc(=O)oc4c3)C2=O)c1 (stereo unspecified),-13,12,1,61*,i,-2
COc1ccccc1/C=C/CN1CCC(n2nccc2NC(=O)C2CC2)CC1,-3,14,0,63*,i,0
O=C(O)c1cccc(NC(=S)NC(=O)c2cccc(OCc3ccccc3)c2)c1,-8,40*,-7,·,i,-9
Cc1ccc2c(c1)N(CC(=O)NCC1CCCO1)C(=O)C(C(C)C)O2 (stereo unspecified),-13,-20,-5,46,i,-15
O=C1CCC(C(=O)O)N1 (stereo unspecified),-7,4,-1,29,i,-1
N#CCCn1cc(/C=N/O)c(-c2ccc(Cl)cc2)n1,-12,2,-4,52,i,-2
Clc1cccc(C2Nc3cccc4cccc(c34)N2)c1Cl,-6,10,-6,-8,+,103*
Cc1oc2c(C)c(O)ccc2c(=O)c1-c1nncn1-c1ccccc1,-5,-48,-2,38,+,?
COc1cc2c(cc1OC)C1(CCCCC1)CN(C)C2,-5,4,3,40,i,-8
CCCCNC(=O)CCCCn1c(=S)[nH]c2c([nH]c3ccc(OC)cc32)c1=O,-5,-25,2,-42,i,-4
Cc1ccc(S(=O)(=O)N(C)c2ccc(OC(=O)CN3C(=O)NC4(CCCC4)C3=O)cc2)cc1C,-3,-6,3,·,·,·
O=C(c1ccco1)[C@@H]1[C@@H]2C(=O)N(c3ccc(F)cc3)C(=O)[C@@H]2C2c3ccccc3C=CN21 (stereo partly specified),0,·,-7,55,+,70
Cc1cc(C(=O)CSc2nc3ccccc3o2)c(C)n1C1CC1,2,6,3,18,+,88*

# Screening results deposited in PubChem by Sanford-Burnham Center for Chemical Genomics.
